# LAP4 TOR yeast = yeast TOR pathway LAP4-GFP modulation | S. cerevisiae LAP4-GFP multiplex, flow cytometry GFP, 3 h; median GFP as percent of DMSO wells | GFP response vs DMSO, % at 10 µM | hit rate 0.34% among 320,000 | AID 2023;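 active means GFP response vs DMSO above a set limit, about the screen mean plus 3 SD, cut at about 150% in these data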
# AGP1-GFP MLPCN = modulators of TOR pathway AGP1-GFP in S. cerevisiae; S. cerevisiae AGP1-GFP multiplex flow cytometry, 3 h; GFP as percent of DMSO wells; GFP response vs DMSO, % at 10 µM; hit rate 0.02% among 320,000;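 active means GFP response relative to DMSO above a set limit, near screen average plus 3 SD, cut at about 150% in these data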;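 further: median GFP channel fluorescence of the gated AGP1 strain per well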
# Myeloid diff 2 = compounds promoting myeloid differentiation; calls only at 10 µM; ER-HoxA9 myeloid progenitors, lysozyme-GFP differentiation, flow cytometry; AID 624256; hit rate 1% among 360,000;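 active means normalized GFP-positive differentiation at or above the plate's own cutoff, the solvent-only control mean plus 3 SD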;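 further: cells exposed to compound for four days before flow analysis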
# MEP2 TOR yeast = modulators of TOR pathway MEP2-GFP in S. cerevisiae | hit rate 0.51% among 330,000 | GFP response vs DMSO, % at 10 µM | S. cerevisiae MEP2-GFP strain, flow cytometry GFP, 3 h; 100% = DMSO control level;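 active means GFP response versus DMSO above a set limit, roughly screen mean plus 3 SD, cut at about 180% in these data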;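 further: median GFP fluorescence of the barcode-gated MEP2-GFP cells per well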
# RPL19A-GFP yeast = alters RPL19A-GFP fluorescence in TOR pathway yeast screen | percent response vs DMSO, % at 10 µM | S. cerevisiae RPL19A-GFP strain, flow cytometry, 3 h; active compounds read low | hit rate 0.3% among 330,000;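 active means percent response vs DMSO below 50%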;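 further: median channel GFP fluorescence of the barcoded RPL19A-GFP strain; lower means less RPL19A-GFP as with rapamycin TOR inhibition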
# CIT2-GFP yeast = alters CIT2-GFP fluorescence in TOR pathway yeast screen; hit rate 0.065% among 320,000; S. cerevisiae CIT2-GFP strain, flow cytometry, 3 h; 100 means same as DMSO wells; AID 2029; GFP response vs DMSO, % at 10 µM;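 active means GFP response relative to DMSO above a set limit, near the screen mean plus 3 SD, cut at about 150% in these data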;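 further: ratio of well median GFP fluorescence to mean of DMSO wells on the plate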
# Myeloid diff CP1 = promotes myeloid progenitor differentiation. calls only. shares compounds with Myeloid diff 2. hit rate 2% among 2,300. ER-HoxA9 myeloid progenitors, GFP/Mac1 double-positive flow. AID 651706;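 active means share of green or green-and-red cells above 9 and 9% in run 1 or 4 and 3% in run 2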
# GFP autofluor = compound fluorescence in myeloid differentiation counter-screen | shares compounds with Myeloid diff 2 | ER-HoxA9 myeloid progenitors, no estrogen, GFP autofluorescence flow cytometry; vehicle wells 0%, positive control 100% | fluorescence response, % (concentration not given with the values) | hit rate 7.4% among 2,300 | AID 651707;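 active means over 5% cells positive for green fluorescent reporter, or over 2% positive for both it and APC stain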
# Numbers stand for hits; 0 = inactive; ? = inconclusive; - = not tested or not shown; + = active, no number. Rows were chosen to be rich in hits. Some 1.8% of all compounds tested hit in one or more screens of this group.
SMILES,LAP4 TOR yeast,AGP1-GFP MLPCN,Myeloid diff 2,MEP2 TOR yeast,RPL19A-GFP yeast,CIT2-GFP yeast,Myeloid diff CP1,GFP autofluor
COc1ccccc1N1C(=O)c2cccc3c(Cl)ccc(c23)C1=O,0,0,0,0,0,0,0,0
O=C1S/C(=C/c2ccc(N3CCOCC3)o2)C(=O)N1Cc1ccc(F)cc1,0,0,0,0,0,0,0,31
CC1=CC(=O)C2=C(C)CC[C@@H]3[C@H](OC(=O)[C@H]3C)[C@@H]12,0,0,0,0,0,0,-,-
O=c1/c(=C\c2cccnc2)sc2nc3ccccc3n12,-,-,0,-,-,-,-,-
CCC(C(=O)Nc1cccc(C(=O)O)c1C)c1ccccc1 (stereo unspecified),0,0,0,0,0,0,-,-
CS(=O)(=O)c1nc(S(=O)(=O)c2ccc(Cl)cc2)c(N2CCOCC2)s1,0,0,0,0,0,0,0,0
CS(=O)(=O)N1CCC(C(=O)Nc2cc(Cl)c(Cl)cc2Cl)CC1,0,0,0,0,0,0,0,0
CC(C)(C)NCC(O)Cn1cc(C=O)c2ccccc21 (stereo unspecified),0,0,0,0,0,0,0,0
CCSc1ccc(-c2cc(NC=O)c3ncc(-c4cccc(C(=O)N(C)C)c4)n3c2)cc1,-,-,0,-,-,-,-,-
O=C(CSc1ccc(Cl)cc1)N1CCN(c2ccc([N+](=O)[O-])cc2Cl)CC1,0,0,0,0,0,0,-,-
Nc1c(Cl)cc2c(c1Oc1ccccc1)C(=O)c1ccccc1C2=O,0,0,+,0,0,0,0,0
COC(=O)C(C(=O)Nc1ccccc1C)C1CCCCCC1 (stereo unspecified),0,0,0,0,0,0,-,-
Cc1oc(-c2ccccc2F)nc1CS(=O)(=O)CC(=O)NCCN(C)C1CCCCC1,0,0,0,0,0,0,0,0
COC(=O)c1cc(-c2c(-c3cc(OC)c(OC)c(OC)c3)noc2C)cc([N+](=O)[O-])c1,0,0,0,0,0,0,0,0
C[C@@H]1CN([C@@H](C)CO)C(=O)CCCn2nncc2CO[C@H]1CN(C)S(=O)(=O)c1ccc2ccccc2c1,-,-,0,-,-,-,0,0
Cc1ccc(NC(=O)c2cc(S(=O)(=O)c3ccccc3)ccc2Cl)cc1,0,0,0,0,0,0,-,-
CC1(C)CC(=O)C=C(Nc2ccc(C(=O)O)cc2)C1,0,0,+,0,0,0,0,0
O=C1CCC/C=C/C[C@@H](CC(=O)N(CCO)Cc2ccccc2)C(=O)NC[C@@H](c2ccccc2)O1,0,0,0,0,0,0,0,0
CCc1nc2ccc(C(=O)Nc3cc(-c4ccccc4)ccc3OC)cn2c1N(C)Cc1nccs1,-,-,+,-,-,-,0,0
C[C@@]12C(=O)N(c3cccc(Cl)c3)C(=O)N1[C@H](c1ccc(Cl)cc1)[C@@H]1C(=O)N(C3CCCCC3)C(=O)[C@@H]12,0,0,+,0,0,0,0,0
NNC(=O)c1csc(-c2ccccc2)n1,0,0,+,0,0,0,0,0
O=C(COc1ccc2ccc(=O)oc2c1)NC1CCCC1,?,?,+,0,?,?,0,0
COc1ccc(OC)c(-c2cc(C(=O)Nc3c(C)nn(Cc4ccccc4Cl)c3C)no2)c1,0,-,0,0,0,0,-,-
COc1ccc(OC)c(C=NNC(=O)c2ccccc2NS(=O)(=O)c2cccs2)c1,0,0,+,0,0,0,0,0
O=C(CCCCC(=O)OCC1CCCO1)OCC1CCCO1 (stereo unspecified),-,-,0,-,-,-,-,-
SMILES,LAP4 TOR yeast,AGP1-GFP MLPCN,Myeloid diff 2,MEP2 TOR yeast,RPL19A-GFP yeast,CIT2-GFP yeast,Myeloid diff CP1,GFP autofluor
O=C(O)/C=C/c1ccc(S(=O)(=O)N(CCO)CCO)cc1,0,0,0,0,0,0,-,-
CC(C)(C)C1CCc2onc(C(=O)Nc3ccc4c(c3)OCO4)c2C1 (stereo unspecified),0,0,0,0,0,0,-,-
Clc1ccc(C2Nc3ccccc3-n3cccc32)cc1 (stereo unspecified),0,0,0,0,0,0,-,-
O=C(Nc1sc2c(c1C(=O)NCC1CCCO1)CCCC2)c1cccs1 (stereo unspecified),0,0,0,0,0,0,0,0
Cc1nn(-c2ccc(F)cc2)c(Cl)c1/C=C/C(=O)OCC(=O)Nc1c(F)c(F)c(F)c(F)c1F,0,0,0,0,0,0,-,-
O=C1Nc2ccc([N+](=O)[O-])cc2OC1CCN1CCN(Cc2ccccc2)CC1 (stereo unspecified),0,?,0,?,0,0,-,-
Fc1ccc(C(c2nnnn2C2CCCC2)N2CCN(Cc3ccncc3)CC2)cc1 (stereo unspecified),0,0,+,0,0,0,0,0
COc1ccccc1CN(Cc1nc2ccccc2c(=O)[nH]1)C(=O)Nc1ccc(C)cc1,0,0,0,0,0,0,+,0
Cn1cc(S(=O)(=O)CC(=O)Nc2ccc3c(c2)OCO3)c2ccccc21,0,0,0,0,0,0,-,-
CCCCNC(=O)CCC(=O)Nc1ccc2nc(N3CCC(C)CC3)cc(C)c2c1,0,0,0,0,0,0,0,0
Cc1nc(SCC(=O)c2cc3ccccc3oc2=O)c(C#N)c(-c2ccccc2)c1C(=O)Nc1ccccc1,0,0,0,0,0,0,0,0
CN1CCN(S(=O)(=O)c2cccs2)CC1,0,0,0,0,0,0,-,-
Cc1csc(=O)n1CC(=O)OCC(=O)NNC(=O)c1ccc([N+](=O)[O-])cc1,0,0,+,0,0,0,0,0
CC1=C(C(=O)OCc2ccc3c(c2)OCO3)C(c2ccc(F)cc2)NC(=O)N1 (stereo unspecified),0,0,+,0,0,0,0,0
OCC[C@@H]1C[C@@H](O)[C@H](O)[C@]2(OCCCc3ccccc32)O1,0,0,0,0,0,0,-,-
C/C(=N\NC(=O)C1CCCN(S(=O)(=O)c2ccccc2)C1)c1ccncc1 (stereo unspecified),0,0,0,0,0,0,-,-
COc1ccc(Br)cc1/C=C/C(=O)c1ccc(NC(C)=O)cc1,0,0,?,0,0,0,-,-
Cc1c(C(=O)O)sc2nc3n(c(=O)c12)CCCCC3,0,0,0,0,0,0,-,-
Cc1ccccc1C(=O)Nc1nnc(S(=O)(=O)N2CCCCCC2)s1,0,0,0,0,0,0,0,0
CN(C(=O)CCS(=O)(=O)c1ccc2c(c1)oc(=O)n2C)C1CCCCC1,0,0,0,0,0,0,-,-
O=C(NCc1nnnn1-c1ccc(F)cc1)c1ccc([N+](=O)[O-])o1,0,0,+,0,0,0,0,0
O=C(NCCc1ccccc1)C(=O)NCC1CCCN1S(=O)(=O)c1ccccc1 (stereo unspecified),0,0,+,0,0,0,0,0
CCN(C(=O)CN1CCCc2cc(C)ccc21)c1c(N)n(Cc2ccccc2)c(=O)[nH]c1=O,-,-,0,-,-,-,0,0
CCn1nc(CC(C)C)cc1C(=O)N1CCCC(Nc2ccc(F)cc2)C1 (stereo unspecified),0,0,0,0,0,0,-,-
NC(=O)CC(NC(=O)c1ccccc1)c1ccc(NCc2ccc(F)cc2)c([N+](=O)[O-])c1 (stereo unspecified),0,0,+,0,0,0,0,0
COc1ccc(CC(=O)NN2C(=O)c3ccccc3C2=O)cc1,0,0,+,0,0,0,0,0
COc1ccccc1/C=C/C1(C(=O)NC2CCCC2)CC(=O)N1c1ccccc1 (stereo unspecified),0,0,+,0,0,0,0,0

# From PubChem BioAssay
